The values that follow come from ChEMBL document CHEMBL2218924, “A broad activity screen in support of a chemogenomic map for kinase signalling research and drug discovery” (Biochem J, 2013).

Test [1] concerns the target T1, Ephrin type-A receptor 3 (Homo sapiens) (UniProt P29320).
T1 sequence (whole entry): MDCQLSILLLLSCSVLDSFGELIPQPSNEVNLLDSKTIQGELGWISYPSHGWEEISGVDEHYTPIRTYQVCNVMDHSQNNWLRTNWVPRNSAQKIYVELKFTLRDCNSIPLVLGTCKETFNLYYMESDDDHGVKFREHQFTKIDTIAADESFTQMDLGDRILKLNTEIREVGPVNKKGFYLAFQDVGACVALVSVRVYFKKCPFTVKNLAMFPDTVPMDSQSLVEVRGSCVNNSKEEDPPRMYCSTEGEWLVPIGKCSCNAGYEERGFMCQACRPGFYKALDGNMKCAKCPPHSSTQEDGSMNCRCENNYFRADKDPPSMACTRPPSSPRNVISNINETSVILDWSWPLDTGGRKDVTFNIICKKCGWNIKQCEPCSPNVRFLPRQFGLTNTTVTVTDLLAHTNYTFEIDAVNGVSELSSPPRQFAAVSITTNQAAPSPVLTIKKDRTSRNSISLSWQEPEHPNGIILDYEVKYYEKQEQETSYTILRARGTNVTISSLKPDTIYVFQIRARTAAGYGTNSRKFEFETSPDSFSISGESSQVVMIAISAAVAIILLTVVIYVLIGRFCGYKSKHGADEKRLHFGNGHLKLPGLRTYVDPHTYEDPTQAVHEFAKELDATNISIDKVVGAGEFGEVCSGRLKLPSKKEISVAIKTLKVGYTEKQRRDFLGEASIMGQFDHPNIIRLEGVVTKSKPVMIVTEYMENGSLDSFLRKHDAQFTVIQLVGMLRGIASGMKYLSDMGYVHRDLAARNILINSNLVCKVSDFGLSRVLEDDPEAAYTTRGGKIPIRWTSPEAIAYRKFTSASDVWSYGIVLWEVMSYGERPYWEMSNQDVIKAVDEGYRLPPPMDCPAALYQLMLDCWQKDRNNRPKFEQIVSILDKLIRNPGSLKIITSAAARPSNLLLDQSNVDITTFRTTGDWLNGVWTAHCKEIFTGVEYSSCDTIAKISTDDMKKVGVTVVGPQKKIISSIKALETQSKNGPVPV
To be noted: at 10 µM.

For test [2], the target named is Ephrin type-A receptor 4 (Homo sapiens) (UniProt P54764). To be noted: at 1 µM.
The target is the same in test [3]. The settings on record: at 10 µM.
Test [4] addresses Ephrin type-A receptor 5 (Homo sapiens) (UniProt P54756). To be noted: at 1 µM.
The target is the same in test [5]. To be noted: at 10 µM.
The target of test [6] is Ephrin type-A receptor 7 (Homo sapiens) (UniProt Q15375). To be noted: at 1 µM.
In test [7] the target is T2, Ephrin type-A receptor 8 (Homo sapiens) (UniProt P29322).
T2 sequence (whole entry): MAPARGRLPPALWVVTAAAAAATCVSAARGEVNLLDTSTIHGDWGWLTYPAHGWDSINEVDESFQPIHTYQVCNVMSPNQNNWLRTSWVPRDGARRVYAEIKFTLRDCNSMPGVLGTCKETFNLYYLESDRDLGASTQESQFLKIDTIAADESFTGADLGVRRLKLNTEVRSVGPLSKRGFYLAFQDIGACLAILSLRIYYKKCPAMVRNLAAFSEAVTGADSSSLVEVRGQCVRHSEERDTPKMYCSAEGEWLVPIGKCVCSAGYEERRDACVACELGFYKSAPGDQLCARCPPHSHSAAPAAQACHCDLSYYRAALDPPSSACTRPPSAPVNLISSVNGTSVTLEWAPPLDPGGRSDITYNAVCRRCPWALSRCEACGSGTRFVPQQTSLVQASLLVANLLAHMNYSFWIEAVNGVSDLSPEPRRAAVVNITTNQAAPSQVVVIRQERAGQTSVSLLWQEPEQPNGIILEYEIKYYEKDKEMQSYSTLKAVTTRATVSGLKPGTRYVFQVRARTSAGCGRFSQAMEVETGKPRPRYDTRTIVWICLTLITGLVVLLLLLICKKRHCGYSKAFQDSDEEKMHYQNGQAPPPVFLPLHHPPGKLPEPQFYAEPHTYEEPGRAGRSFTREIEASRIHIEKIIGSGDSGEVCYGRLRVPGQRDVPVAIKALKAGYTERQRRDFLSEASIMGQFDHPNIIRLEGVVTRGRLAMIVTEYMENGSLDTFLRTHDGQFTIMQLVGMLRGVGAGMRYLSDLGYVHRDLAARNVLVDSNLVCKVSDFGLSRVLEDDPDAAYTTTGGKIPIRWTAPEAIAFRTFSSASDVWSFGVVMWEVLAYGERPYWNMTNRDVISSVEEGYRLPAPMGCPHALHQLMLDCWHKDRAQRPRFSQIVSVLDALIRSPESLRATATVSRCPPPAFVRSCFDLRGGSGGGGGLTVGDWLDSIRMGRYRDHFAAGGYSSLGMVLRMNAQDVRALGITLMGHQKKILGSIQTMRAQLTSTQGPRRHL
The settings on record: at 10 µM.

The target of test [8] is T3, Ephrin type-B receptor 2 (Homo sapiens) (UniProt P29323).
T3 sequence (whole entry): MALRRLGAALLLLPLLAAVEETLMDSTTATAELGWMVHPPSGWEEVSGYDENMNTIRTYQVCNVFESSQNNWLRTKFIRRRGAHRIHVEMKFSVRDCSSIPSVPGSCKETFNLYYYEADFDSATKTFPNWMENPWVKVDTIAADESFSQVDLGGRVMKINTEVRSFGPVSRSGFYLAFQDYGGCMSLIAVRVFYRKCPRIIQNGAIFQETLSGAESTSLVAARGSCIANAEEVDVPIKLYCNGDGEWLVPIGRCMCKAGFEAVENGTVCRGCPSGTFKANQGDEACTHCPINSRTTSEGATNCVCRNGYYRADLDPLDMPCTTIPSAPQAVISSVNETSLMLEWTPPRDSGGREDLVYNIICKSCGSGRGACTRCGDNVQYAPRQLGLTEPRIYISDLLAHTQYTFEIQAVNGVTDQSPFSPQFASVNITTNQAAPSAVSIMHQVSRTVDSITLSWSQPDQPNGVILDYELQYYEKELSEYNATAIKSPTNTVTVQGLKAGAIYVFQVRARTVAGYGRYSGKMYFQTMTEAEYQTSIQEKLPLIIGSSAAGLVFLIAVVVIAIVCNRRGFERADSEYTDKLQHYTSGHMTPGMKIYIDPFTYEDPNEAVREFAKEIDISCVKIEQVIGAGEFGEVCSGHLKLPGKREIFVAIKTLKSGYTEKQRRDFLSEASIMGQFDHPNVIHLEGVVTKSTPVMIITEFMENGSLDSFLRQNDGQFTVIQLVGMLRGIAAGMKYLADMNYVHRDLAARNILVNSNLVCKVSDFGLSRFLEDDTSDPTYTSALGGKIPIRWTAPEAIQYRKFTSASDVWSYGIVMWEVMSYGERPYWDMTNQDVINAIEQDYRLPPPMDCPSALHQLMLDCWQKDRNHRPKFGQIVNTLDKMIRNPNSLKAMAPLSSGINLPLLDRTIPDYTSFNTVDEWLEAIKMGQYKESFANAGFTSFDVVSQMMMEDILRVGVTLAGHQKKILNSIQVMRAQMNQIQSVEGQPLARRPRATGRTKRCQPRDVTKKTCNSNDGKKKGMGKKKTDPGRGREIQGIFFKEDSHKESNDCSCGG
The settings on record: at 10 µM.

Test [9] has as its target T4, Ephrin type-B receptor 3 (Homo sapiens) (UniProt P54753).
T4 sequence (whole entry): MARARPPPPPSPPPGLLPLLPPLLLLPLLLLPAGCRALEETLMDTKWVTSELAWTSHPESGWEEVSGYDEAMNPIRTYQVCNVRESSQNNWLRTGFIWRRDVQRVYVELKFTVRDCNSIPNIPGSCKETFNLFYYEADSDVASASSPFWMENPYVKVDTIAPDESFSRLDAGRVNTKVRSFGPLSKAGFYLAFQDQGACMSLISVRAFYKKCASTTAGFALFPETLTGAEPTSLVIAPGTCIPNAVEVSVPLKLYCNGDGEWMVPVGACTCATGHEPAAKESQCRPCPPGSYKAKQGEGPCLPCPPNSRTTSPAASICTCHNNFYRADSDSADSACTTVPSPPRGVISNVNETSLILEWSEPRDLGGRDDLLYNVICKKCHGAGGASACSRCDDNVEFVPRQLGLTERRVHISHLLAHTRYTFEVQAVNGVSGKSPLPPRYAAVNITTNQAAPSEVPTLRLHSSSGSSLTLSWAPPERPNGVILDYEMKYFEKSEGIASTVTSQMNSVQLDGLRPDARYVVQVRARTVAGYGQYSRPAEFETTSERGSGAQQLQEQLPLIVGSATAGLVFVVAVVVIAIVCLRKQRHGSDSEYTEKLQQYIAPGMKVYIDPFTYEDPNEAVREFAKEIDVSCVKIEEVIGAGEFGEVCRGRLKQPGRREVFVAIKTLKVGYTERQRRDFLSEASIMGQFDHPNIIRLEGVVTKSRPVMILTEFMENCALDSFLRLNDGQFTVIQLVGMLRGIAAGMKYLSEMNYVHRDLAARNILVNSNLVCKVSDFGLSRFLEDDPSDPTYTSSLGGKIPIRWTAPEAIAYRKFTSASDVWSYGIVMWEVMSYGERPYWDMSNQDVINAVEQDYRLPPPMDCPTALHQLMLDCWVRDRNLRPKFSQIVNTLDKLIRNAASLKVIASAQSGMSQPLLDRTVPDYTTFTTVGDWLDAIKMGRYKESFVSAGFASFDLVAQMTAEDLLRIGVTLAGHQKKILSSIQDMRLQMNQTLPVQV
The settings on record: at 1 µM.

In test [10] the target is T4, Ephrin type-B receptor 3 (Homo sapiens). To be noted: at 10 µM.
In test [11] the target is T5, Ephrin type-B receptor 4 (Homo sapiens) (UniProt P54760).
T5 sequence (whole entry): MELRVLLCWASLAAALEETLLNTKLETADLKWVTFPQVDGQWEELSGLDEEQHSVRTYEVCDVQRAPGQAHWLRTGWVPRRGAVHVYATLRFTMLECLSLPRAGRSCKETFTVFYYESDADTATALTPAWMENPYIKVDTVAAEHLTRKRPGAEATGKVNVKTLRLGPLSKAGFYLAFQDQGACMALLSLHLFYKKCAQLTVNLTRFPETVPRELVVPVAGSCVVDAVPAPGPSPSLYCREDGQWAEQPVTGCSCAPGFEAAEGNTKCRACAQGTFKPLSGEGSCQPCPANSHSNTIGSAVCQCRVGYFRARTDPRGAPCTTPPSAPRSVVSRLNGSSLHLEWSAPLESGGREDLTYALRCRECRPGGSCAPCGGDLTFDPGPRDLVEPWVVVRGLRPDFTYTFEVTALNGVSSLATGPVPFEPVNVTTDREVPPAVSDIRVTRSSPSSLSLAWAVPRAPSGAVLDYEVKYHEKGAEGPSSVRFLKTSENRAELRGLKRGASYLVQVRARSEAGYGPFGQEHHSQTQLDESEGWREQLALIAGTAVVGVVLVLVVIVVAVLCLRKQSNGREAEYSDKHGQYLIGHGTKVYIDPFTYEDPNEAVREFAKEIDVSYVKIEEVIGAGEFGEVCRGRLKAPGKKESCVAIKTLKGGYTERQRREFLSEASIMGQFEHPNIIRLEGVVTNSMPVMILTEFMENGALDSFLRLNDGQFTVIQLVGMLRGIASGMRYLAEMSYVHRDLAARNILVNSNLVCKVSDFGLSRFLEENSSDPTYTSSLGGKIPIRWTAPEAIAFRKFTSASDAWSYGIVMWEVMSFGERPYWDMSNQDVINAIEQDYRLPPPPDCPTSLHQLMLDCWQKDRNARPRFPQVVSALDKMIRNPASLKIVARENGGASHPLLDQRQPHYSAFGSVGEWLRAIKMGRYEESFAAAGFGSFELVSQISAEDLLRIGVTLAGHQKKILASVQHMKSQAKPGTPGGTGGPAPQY
To be noted: at 1 µM.

Test [12] deals with T5, Ephrin type-B receptor 4 (Homo sapiens). The settings on record: at 10 µM.
In test [13] the target is Receptor tyrosine-protein kinase erbB-4 (Homo sapiens) (UniProt Q15303). To be noted: at 1 µM.
Test [14] shares this target. The settings on record: at 10 µM.
For test [15], the target named is Focal adhesion kinase 1 (Homo sapiens) (UniProt Q05397). The settings on record: at 1 µM.

Sequence of Ephrin type-A receptor 4 (Homo sapiens) (P54764 whole entry): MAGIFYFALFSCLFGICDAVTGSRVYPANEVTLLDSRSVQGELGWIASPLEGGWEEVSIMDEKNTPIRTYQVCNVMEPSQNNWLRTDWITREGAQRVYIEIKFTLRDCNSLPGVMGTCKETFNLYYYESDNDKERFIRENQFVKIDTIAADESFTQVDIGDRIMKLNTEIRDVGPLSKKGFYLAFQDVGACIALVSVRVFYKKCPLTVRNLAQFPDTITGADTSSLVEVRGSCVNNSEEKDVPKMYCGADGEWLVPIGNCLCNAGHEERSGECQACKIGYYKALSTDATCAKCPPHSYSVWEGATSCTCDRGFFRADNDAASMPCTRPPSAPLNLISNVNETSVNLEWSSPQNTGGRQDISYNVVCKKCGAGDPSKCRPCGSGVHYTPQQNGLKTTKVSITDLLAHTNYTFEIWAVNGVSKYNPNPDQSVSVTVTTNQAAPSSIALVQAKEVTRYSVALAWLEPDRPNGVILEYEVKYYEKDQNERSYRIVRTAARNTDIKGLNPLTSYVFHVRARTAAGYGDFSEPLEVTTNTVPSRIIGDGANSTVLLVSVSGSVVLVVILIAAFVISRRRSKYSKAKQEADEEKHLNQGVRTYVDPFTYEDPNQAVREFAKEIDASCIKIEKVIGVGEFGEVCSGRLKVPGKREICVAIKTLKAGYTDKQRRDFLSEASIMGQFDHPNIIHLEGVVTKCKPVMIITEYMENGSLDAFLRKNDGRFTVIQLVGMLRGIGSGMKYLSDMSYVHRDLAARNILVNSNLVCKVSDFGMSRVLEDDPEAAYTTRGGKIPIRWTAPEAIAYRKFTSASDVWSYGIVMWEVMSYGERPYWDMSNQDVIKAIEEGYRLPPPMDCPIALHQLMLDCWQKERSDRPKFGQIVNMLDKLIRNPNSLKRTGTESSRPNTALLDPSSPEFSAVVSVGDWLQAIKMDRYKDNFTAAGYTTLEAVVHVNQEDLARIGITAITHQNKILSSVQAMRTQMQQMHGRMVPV
Sequence of Ephrin type-A receptor 5 (Homo sapiens) (P54756 whole entry): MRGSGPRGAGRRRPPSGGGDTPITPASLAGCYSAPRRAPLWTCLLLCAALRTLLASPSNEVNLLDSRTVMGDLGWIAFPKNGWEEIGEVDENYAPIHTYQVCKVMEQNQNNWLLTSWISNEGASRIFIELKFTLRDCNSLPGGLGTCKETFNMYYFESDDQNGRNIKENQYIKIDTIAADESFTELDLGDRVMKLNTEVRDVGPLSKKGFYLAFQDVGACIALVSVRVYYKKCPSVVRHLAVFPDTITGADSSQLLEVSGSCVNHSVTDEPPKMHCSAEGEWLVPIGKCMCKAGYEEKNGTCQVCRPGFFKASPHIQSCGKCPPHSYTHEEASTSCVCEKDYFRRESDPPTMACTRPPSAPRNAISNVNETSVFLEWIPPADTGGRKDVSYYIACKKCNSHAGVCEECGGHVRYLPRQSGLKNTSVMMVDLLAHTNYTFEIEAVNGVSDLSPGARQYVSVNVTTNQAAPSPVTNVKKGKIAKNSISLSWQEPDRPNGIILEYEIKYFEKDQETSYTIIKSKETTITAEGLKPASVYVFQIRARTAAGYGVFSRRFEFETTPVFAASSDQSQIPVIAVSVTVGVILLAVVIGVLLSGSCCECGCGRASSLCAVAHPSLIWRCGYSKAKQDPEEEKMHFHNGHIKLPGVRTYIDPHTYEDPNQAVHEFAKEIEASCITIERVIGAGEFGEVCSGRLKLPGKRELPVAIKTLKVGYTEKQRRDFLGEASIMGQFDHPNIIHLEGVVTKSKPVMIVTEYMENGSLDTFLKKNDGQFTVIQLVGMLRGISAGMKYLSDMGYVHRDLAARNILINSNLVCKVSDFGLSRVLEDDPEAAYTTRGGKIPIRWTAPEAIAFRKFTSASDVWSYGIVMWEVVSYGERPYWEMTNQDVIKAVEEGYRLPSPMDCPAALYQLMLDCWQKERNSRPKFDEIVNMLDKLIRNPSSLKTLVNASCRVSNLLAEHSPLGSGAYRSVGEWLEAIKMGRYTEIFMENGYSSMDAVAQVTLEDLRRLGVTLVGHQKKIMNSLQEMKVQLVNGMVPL
Sequence of Receptor tyrosine-protein kinase erbB-4 (Homo sapiens) (Q15303 whole entry): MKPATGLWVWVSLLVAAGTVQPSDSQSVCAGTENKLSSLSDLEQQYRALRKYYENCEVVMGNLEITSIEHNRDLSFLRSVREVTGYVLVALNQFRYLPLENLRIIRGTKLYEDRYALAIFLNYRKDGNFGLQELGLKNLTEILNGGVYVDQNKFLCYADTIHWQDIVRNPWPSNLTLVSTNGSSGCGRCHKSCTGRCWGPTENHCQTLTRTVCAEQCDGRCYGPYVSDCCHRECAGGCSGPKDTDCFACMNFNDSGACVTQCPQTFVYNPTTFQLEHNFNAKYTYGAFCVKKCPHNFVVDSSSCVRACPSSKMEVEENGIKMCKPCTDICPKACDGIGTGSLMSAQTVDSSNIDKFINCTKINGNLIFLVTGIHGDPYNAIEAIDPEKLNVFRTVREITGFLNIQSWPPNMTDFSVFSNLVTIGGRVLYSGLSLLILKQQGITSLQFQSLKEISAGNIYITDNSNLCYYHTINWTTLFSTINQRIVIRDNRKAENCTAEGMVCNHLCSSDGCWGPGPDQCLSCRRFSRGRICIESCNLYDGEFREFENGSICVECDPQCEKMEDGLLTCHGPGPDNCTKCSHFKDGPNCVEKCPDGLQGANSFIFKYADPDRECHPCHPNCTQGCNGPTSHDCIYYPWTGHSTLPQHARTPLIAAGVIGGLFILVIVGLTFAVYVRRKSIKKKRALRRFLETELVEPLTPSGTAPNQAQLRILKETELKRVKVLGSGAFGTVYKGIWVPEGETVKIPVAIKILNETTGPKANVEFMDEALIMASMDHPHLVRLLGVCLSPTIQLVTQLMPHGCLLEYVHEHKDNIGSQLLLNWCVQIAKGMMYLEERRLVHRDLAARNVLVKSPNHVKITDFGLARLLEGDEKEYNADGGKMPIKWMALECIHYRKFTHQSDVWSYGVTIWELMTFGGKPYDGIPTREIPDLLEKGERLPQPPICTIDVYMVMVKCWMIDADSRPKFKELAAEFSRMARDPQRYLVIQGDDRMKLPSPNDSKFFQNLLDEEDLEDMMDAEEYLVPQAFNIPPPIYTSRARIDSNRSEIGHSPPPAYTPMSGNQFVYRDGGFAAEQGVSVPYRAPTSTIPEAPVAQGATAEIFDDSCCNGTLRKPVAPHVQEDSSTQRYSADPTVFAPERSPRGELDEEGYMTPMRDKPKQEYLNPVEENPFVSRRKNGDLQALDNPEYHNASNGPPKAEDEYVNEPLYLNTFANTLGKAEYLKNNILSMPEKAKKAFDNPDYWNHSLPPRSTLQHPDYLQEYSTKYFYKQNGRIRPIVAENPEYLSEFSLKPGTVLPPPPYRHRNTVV
Sequence of Ephrin type-A receptor 7 (Homo sapiens) (Q15375 28-998 limits assumed): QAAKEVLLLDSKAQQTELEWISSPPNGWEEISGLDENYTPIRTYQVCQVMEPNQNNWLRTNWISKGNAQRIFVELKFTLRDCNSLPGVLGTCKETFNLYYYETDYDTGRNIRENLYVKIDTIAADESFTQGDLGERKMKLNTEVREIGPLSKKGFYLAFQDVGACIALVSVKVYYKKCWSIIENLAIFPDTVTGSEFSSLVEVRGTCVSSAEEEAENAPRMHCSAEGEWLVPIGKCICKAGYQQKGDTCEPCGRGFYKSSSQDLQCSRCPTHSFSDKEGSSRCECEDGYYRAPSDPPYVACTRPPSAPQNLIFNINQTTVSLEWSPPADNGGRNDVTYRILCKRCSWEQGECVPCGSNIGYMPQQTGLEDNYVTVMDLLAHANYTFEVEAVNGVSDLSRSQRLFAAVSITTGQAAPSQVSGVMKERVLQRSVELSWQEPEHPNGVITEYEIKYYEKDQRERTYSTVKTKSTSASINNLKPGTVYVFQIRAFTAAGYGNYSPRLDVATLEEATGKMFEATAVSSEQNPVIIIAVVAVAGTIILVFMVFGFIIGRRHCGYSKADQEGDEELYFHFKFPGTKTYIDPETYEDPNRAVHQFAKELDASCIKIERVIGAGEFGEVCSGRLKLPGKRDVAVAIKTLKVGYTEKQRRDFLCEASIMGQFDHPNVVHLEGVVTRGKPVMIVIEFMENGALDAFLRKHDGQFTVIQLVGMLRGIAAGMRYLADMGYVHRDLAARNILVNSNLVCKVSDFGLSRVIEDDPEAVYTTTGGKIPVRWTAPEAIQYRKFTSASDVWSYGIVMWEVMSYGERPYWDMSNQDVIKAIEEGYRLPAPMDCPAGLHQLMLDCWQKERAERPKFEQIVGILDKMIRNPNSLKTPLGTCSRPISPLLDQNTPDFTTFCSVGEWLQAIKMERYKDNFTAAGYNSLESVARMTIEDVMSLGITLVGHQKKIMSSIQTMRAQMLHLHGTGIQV

As for `Nc1ncnc2[nH]nc(Nc3ccc(F)cc3)c12`, the residual activity in [1] came to 42%; in [2], 111%; in test [3] it was 77%; in test [4], 82%; in test [5], 34%; in test [6], 105%. Besides, the residual activity in test [7] is 43%; in test [8], 9%; in test [9], 123% (inactive); in [10], 107%; in test [11], 42%; in test [12] it was 6%. Moreover, the results for the residual activity in test [13], in [14] and in [15] were 18%, 11% and 109%, respectively.

As usually defined, the residual activity is the signal under treatment as a percentage of the control signal.
